The structures appear in SMILES notation. Results filed as inconclusive are left out. A number with no mark means an inactive call. The source made the active and inactive calls. Calls follow the shape of the dose curve; as a rule, active = well fitted curve in the direction sought with a large enough effect; inconclusive = small, poorly fitted or top-dose-only effect, or another doubt; inactive = no such curve, though single readings can be large; an effect the other way counts as inactive or inconclusive.
Also: nearly all actives have a fitted effect of over 70% in size.
Potency is read from the fitted curve at half-maximal effect.

The target of one assay is Furin (Homo sapiens) (UniProt P09958). The assay is described as follows: Furin counterscreen qHTS for Zika virus inhibitors (AID 1347149).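 As to activity change, negative = inhibition: purified recombinant full-length human furin enzyme at 5 nM; fluorescence gain from furin cutting a BOC-RVRR-AMC peptide substrate over 15 min; top concentration of the series differs between compounds; plate controls were no-inhibitor control for no effect and no-enzyme control for full effect.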 The settings on record: furin enzymatic counterscreen, fluorogenic substrate; series mostly up to 57.5 µM; activity change, negative = inhibition: at the top concentration. The essentials: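 Fluorogenic cleavage of BOC-RVRR-AMC (2 microM final, Km ~15 µM) was monitored (ex 340, em 450 nm) at 37C after 15 min RT preincubation of 5 nM furin with compounds in HEPES pH 7.0 buffer with CaCl2 and Triton X-100. Percent inhibition was fitted to a 4-parameter Hill curve.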
Furin (Homo sapiens), sequence (P09958 whole entry, looked up): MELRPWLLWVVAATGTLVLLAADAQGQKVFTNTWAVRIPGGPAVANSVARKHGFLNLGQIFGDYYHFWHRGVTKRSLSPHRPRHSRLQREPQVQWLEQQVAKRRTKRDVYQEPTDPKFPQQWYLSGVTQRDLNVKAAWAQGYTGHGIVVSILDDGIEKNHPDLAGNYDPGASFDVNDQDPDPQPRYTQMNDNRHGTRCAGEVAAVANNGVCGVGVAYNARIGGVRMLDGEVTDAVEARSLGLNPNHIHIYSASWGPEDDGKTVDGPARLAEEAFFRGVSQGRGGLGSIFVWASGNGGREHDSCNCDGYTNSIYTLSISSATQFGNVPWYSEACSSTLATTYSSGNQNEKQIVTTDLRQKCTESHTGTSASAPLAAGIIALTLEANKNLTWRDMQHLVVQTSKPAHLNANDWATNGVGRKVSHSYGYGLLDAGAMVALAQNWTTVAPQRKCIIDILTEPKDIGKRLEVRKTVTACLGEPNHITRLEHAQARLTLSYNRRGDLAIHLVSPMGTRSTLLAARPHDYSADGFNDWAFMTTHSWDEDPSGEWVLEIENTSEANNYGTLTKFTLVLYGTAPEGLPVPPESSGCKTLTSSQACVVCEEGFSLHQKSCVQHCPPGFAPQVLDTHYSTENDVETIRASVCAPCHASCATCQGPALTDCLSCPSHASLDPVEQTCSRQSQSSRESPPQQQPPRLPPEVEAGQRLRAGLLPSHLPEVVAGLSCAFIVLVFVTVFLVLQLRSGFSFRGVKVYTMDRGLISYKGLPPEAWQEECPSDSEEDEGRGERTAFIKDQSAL
On to `COc1ccc(S(=O)(=O)Nc2cc(-c3c(O)ccc4ccccc34)c(O)c3ccccc23)cc1`, for which the “activity change, negative = inhibition” value was -2.62%.

For the compound `c1cc(N[C@@H]2CCNC2)nc(-c2cnc3ccc(-c4cn[nH]c4)cn23)c1`, the Potency is 24.1 µM (active).

Turning to `C[C@H]1COc2c(N3CCN(C)CC3)c(F)cc3c(=O)c(C(=O)O)cn1c23`, the Potency is 24.1 µM (active).

The test system of another assay is Zika virus NS2B-NS3 protease (linked construct). The assay is described as follows: Confirmatory screen NINDS AMC qHTS for Zika virus inhibitors (AID 1347152).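 As to activity change, negative = inhibition: AMC fluorescence gain from cleaved Bz-Nle-KRR-AMC substrate over 15 min; top concentration of the series differs between compounds; 0% = no-inhibitor control and -100% = no-enzyme control.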 The settings on record: Purified linked NS2B-NS3, AMC substrate fluorescence; series mostly up to 56.6 µM; activity change, negative = inhibition: at the top concentration. The procedure, abridged:
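Enzyme (1 nM, linked construct) was preincubated with compound for 15 minutes at room temperature in 10 mM Tris-HCl pH 8.0 with 0.01% Tween 20. Bz-Nle-Lys-Arg-Arg-AMC was then added to 10 microM, and AMC fluorescence was recorded immediately and after 15 minutes.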
For orientation: Quantitative high-throughput screening tests each substance at several concentrations.
Consider `CCCCCCCCc1ccc(CCC(N)(CO)CO)cc1`, for which the “activity change, negative = inhibition” value is 3.47%.

For the compound `COc1ccc(S(=O)(=O)Nc2cc(-c3c(O)ccc4ccccc34)c(O)c3ccccc23)cc1`, the Potency is 19.2 µM (active).

With `c1cc(N[C@@H]2CCNC2)nc(-c2cnc3ccc(-c4cn[nH]c4)cn23)c1`, the Potency was 24.1 µM (active).

For the compound `C[C@@H](NCc1cc2ccccc2[nH]1)c1cccc2ccccc12`, the “activity change, negative = inhibition” value is -13.9%.

For `C[C@H]1COc2c(N3CCN(C)CC3)c(F)cc3c(=O)c(C(=O)O)cn1c23`, the Potency is 24.1 µM (active).

For `CC(C)c1cc(C(C)C)c(CC(=O)NS(=O)(=O)Oc2c(C(C)C)cccc2C(C)C)c(C(C)C)c1`, the Potency is 7.84 µM (active).

The values above are taken from PubChem BioAssay (NCATS).
